Source: PubChem BioAssay (National Center for Advancing Translational Sciences (NCATS))
TSG101-PTAP inh: qHTS Assay for Iinhibitors of HIV-1 Budding by Blocking the Interaction of PTAP/TSG101; Tumor susceptibility gene 101 protein (Homo sapiens), Q99816; Fluorescence polarization, FITC-PTAP peptide / Tsg101 binding; Potency, µM (highest dose often 115 µM), without a hit: top-dose activity change, negative = inhibition, usual class: inhibitors; 340,000 tested, under 10 active; active = well fitted inhibition curve with a large enough effect in the main read-out, with a control signal flat, not every such curve was filed as active; inconclusive = small, poorly fitted or top-dose-only effect, or effect the other way, or a change in a side signal; inactive = no such curve, though single readings can be large or run the other way; note: % of control where 0% means no effect
Target sequence (Q99816 whole entry, looked up): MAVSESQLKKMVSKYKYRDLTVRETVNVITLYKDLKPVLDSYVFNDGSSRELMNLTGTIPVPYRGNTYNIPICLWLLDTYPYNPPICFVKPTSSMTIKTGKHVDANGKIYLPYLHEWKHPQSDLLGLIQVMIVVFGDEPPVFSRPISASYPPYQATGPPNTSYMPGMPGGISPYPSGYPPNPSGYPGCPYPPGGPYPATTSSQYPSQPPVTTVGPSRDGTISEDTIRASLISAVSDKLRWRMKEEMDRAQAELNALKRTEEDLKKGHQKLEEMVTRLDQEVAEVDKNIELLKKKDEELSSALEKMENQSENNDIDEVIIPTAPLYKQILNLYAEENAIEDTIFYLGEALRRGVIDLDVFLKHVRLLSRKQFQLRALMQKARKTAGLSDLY
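Fluorescence polarization binding of Tsg101 binding domain (10 uM final) to FITC-labeled PTAP peptide (50 nM final) in HEPES pH 7.5 buffer with NaCl, Tween 20, EDTA, TCEP. Compounds added before peptide; binding 20 min at RT.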
SW480 rereplic: A quantitative high throughput screen for small molecules that induce DNA re-replication in SW480 colon adenocarcinoma cells; SW480 DNA re-replication, Hoechst DNA content imaging, 48 h; 1.8% of 340,000 active; Potency, µM (highest dose often 46.1 µM), for inactives: at the top dose re-replication activation, usual class: activators; note: % of control where 0% means no effect; nearly all actives have a fitted effect of over 55% in size
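First, 250 cells per well were seeded. Next, compound or vehicle (23 nL) was pinned in, plates sat 48 hr at 37 C. Finally Hoechst was added for 40 min before fluorescence scanning.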
KB-V1 cytotox: qHTS assay for MDR1-selective chemotherapeutics: Primary screen using the drug-selected MDR subline cells KB-V1; Potency, µM (titrated, usually from 46.1 µM), most hits filed as cytotoxic; KB-V1 MDR cells viability, CellTiter-Glo, 72 h; AID 1347076, 2019; 3.4% of 400,000 active; note: % is set by controls: 0 for no effect and ±100 for the full control effect; nearly all actives have a fitted effect of over 60% in size
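Cytotoxicity via CellTiter-Glo luminescence after 72 h compound exposure at 37 degrees C. Cells: drug-selected KB-V1 line, DMEM phenol-red free plus 10% FBS. Compounds tested at multiple concentrations; normalized data fitted to concentration-effect curves.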
RGS4 inh: Inhibitors of Regulator of G Protein Signaling (RGS) 4: qHTS | Transcreener GDP fluorescence polarization, RGS4-accelerated GTP hydrolysis | 0.039% of 390,000 active | Potency, µM (doses to about 114 µM), without a hit: at the highest dose activity change, negative = inhibition, most hits filed as inhibitors | AID 504845, 2011; note: % is set by controls: 0 for no effect and ±100 for the full control effect; nearly all actives have a fitted effect of over 75% in size
Target sequence (P49798 whole entry, looked up): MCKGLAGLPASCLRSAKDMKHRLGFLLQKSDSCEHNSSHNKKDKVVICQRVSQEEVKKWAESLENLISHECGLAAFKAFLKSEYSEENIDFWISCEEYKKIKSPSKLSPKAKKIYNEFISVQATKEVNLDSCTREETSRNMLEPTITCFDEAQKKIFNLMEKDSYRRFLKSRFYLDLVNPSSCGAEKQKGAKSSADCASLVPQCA
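MLSMR compounds (23 nl, pin-transferred) preincubated 10 min at room temperature with a 500nM (2x) first reagent, then RGS4 at 900nM (2x) plus Transcreener GDP mix added; fluorescence polarization (620/688 nm) read before and after 90 min at 30 °C.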
MCF10A rereplic: A quantitative high throughput screen for small molecules that induce DNA re-replication in MCF 10a normal breast cells. MCF 10A DNA re-replication, Hoechst nuclear intensity, 48 h. Potency, µM (series often up to 46.1 µM), inactives show at the top dose activity, positive = re-replication, most hits filed as activators. 2.9% of 350,000 active. AID 624296, 2012; note: % of control where 0% means no effect; nearly all actives have a fitted effect of over 50% in size
KB-3-1 cytotox: qHTS assay for MDR1-selective chemotherapeutics: Primary screen using the parental adenocarcinoma cell KB-3-1. 1.4% of 400,000 active. Potency, µM (titrated, usually from 46.1 µM), usual class: cytotoxic. KB-3-1 viability, CellTiter-Glo ATP luminescence, 72 h; note: % is set by controls: 0 for no effect and ±100 for the full control effect; nearly all actives have a fitted effect of over 60% in size
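Here the drug-naive KB-3-1 line serves as comparator for MDR sub-line selectivity; cells received compound titrations, 72 h at 37 °C, then CellTiter-Glo readout.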
Numbers without * were called inactive; i = inactive; ? = inconclusive; . = not tested or not shown; ! = not active in a repeat; [ ] = another dose, or the depositor's remark. Most compounds without a hit are left out; they make up all but 6.6% or so of the library. Unless noted, calls come from the whole dose curve; as a rule, active = well fitted curve in the direction sought with a large enough effect; inconclusive = small, poorly fitted or top-dose-only effect, or another doubt; inactive = no such curve, though single readings can be large; an effect the other way counts as inactive or inconclusive. Potency is the fitted concentration of half-maximal effect.

SMILES	TSG101-PTAP inh	SW480 rereplic	KB-V1 cytotox	RGS4 inh	MCF10A rereplic	KB-3-1 cytotox
Cc1nn(CCCC(=O)Nc2cc(Oc3ccc(F)cc3)cc([N+](=O)[O-])c2)c(C)c1[N+](=O)[O-]	0%	1%	5.8µM*	-32%	0%	i
CNS(=O)(=O)c1ccc(N2CCCC2)c([N+](=O)[O-])c1	4%	-20%	i	-2%	1%	i
CCOC(=O)c1[nH]c(C)c(C(=O)NCCc2ccc(OC)cc2)c1C	3%	-1%	15µM*	-6%	?	i
Cc1ccc(NC(=O)c2ccccc2NS(=O)(=O)c2ccc(Cl)s2)cc1S(=O)(=O)N1CCOCC1	-2%	2%	21µM*	6%	7.3µM*	i
O=C(CNC(=O)c1ccccc1)OCC(=O)c1ccc2ccccc2c1	.	.	i	1%	.	i
C/C(=N/NC(=O)c1ccc(C(C)(C)C)cc1)c1ccccn1	1%	?	?	6%	?	2.6µM*
CCN1/C(=C/c2ccc3cc(C)ccc3[n+]2CC)Sc2ccccc21	25%	-8%	i	-37%	14%	1.6µM*
CCN(CC(=O)Nc1ccc2c(c1)OCCO2)Cc1nc2cc(Cl)ccc2c(=O)[nH]1	2%	-1%	21µM*	-6%	?	i
CC(C)CC(NC(=O)c1ccc(Cl)cc1)C(=O)OCC(=O)c1ccc2c(c1)NC(=O)CO2 (stereo not given)	1%	?	i	-7%	?	7.3µM*
COc1ccc(NC(=O)Cn2cnc3c(oc4ccccc43)c2=O)cc1OC	.	.	?	-14%	.	i
COc1ccc(C2C(C#N)=C(N)Oc3c2sc2nc(C)cc(C)c32)cc1 (stereo not given)	-8%	?	21µM*	-23%	16µM*	?
CCCn1nc(NC(=O)c2ccccn2)c2cc3cc(C)ccc3nc21	-2%	7.3µM*	i	0%	?	?
CC(=O)NC(c1ccco1)c1cc(F)c2cccnc2c1O (stereo not given)	1%	7%[9.22 µM]	i	0%	?	?
C=CCNC(=O)/C(C#N)=C/c1c(N2CCN(c3cccc(Cl)c3)CC2)nc2c(C)cccn2c1=O	2%	4%	?	-13%	21µM*	i
O=C(O)c1ccccc1N=Nc1ccc(O)cc1	-15%	1.2µM*	i	-36%	?	i
COc1ccc2[nH]c3c(c2c1)CCNC3=O	-1%	-8%	?	17%	6%	?
COC(=O)c1cc2oc3ccccc3c2n1Cc1nc(-c2cccc(Cl)c2)oc1C	.	.	?	11%	.	i
CC1CCN(CCOCCOc2ccccc2-c2ccccc2)CC1	-1%	27%	12µM*	-34%	?	i
N#CC1=C(c2ccccc2)/C(=C/c2ccccc2)OC1=O	-1%	?	?	?	6.5µM*	?
CC(=O)NC(C)c1cc(Cl)c2cccnc2c1O (stereo not given)	-1%	?	i	-3%	3.3µM*	i
CCCOc1ccccc1C1C(C(=O)OC)=CN(C(C)C)C=C1C(=O)OC	-4%	?	i	7%	?	?
COC(=O)c1ccccc1S(=O)(=O)N1CCC(c2nc3ccccc3o2)CC1	-1%	-6%	12µM*	-18%	9%	i
O=C(N/N=C/c1ccc([N+](=O)[O-])o1)c1cn(-c2ccccc2)nc1-c1ccccc1	-1%	10%	?	-28%	16µM*	i
COc1ccc(-c2nc3ccccn3c2NCc2ccc3c(c2)OCO3)cc1	-4%	-7%[9.22 µM]	?	-16%	?	i
Cc1ccc(-c2nn(-c3ccc(F)cc3F)c3c2cnc2c(F)cccc23)cc1	.	.	i	18%	.	i
SMILES	TSG101-PTAP inh	SW480 rereplic	KB-V1 cytotox	RGS4 inh	MCF10A rereplic	KB-3-1 cytotox
CCC/C=C1\CCCOC(C(=O)NCc2ccccc2)(C(F)(F)F)C1 (stereo not given)	.	.	.	23%	.	.
CCOc1cc(CN2CCN(c3ccc(C(C)=O)cc3)CC2)ccc1OC	.	-1%	23µM*	29%	5%	i
Cc1nc(-c2ccccc2)cc(=O)[nH]1	-9%	1%	i	2%	8%	i
COc1ccc(NC(=O)CNS(=O)(=O)c2ccccc2)cc1Cl	0%	?	?	4%	8.2µM*	i
N#CC1=C(SCC(=O)c2ccc(Br)cc2)NC2=C(C(=O)CCC2)C1c1ccco1 (stereo not given)	-3%	13µM*	21µM*	-38%	7.9µM*	10µM*
CC(=O)Nc1sc2c(c1-c1nc3ccccc3s1)CCN(C(C)C)C2	-7%	21µM*	?	-17%	?	7.3µM*
COc1ccc(OC)c(CNc2ccc([N+](=O)[O-])cc2C)c1	-2%	4%	?	-16%	-9%	i
Cc1ccc2cc(CN(C(=O)c3cccs3)c3ccccc3)c(=O)[nH]c2c1	3%	?	i	-19%	?	i
COc1ccc(S(=O)(=O)c2c(O)c3ccc(C(=O)NCc4ccccc4)cc3[nH]c2=O)cc1	.	.	i	13%	.	i
O=C(NC1CCN(Cc2ccccc2)CC1)c1ccccc1	-1%	-12%	i	-8%	-3%	i
O=C(CCOc1ccccc1)N1CCN(S(=O)(=O)c2cccs2)CC1	-2%	0%	i	-2%	9%	i
COc1ccccc1-c1nnc(Nc2nc3c(OC)cccc3s2)o1	0%	2.3µM*	?	5%[11.4 µM]	?	0.41µM*
CCCCSC1=N/C(=C/c2ccsc2)C(=O)N1c1ccccc1	-1%	2%	16µM*	-5%	?	i
CN(c1ccc(F)cc1)S(=O)(=O)N1CCCC(C(=O)NCc2ccccc2Cl)C1 (stereo not given)	.	.	i	-5%	.	16µM*
Cc1ccc(-n2nc(C(=O)N(C)Cc3ccccc3)c3c4ccccc4n(C)c3c2=O)cc1	.	.	i	25%	.	i
O=c1cnn([C@@H]2O[C@H](CO)[C@@H](O)[C@H]2O)c(=O)[nH]1	-1%	3%	4.1µM*	1%	10%	?
